SMILES strings stand for the structures. Active and inactive are the calls of the source.

A short description of this test: A549 lung cancer cell viability effects, profiling panel, resazurin fluorescence, 24 h, PK04 Diversity Set (AID 1171). Further: test concentration not given here. Conditions: higher = more signal, called active from +8 up or from −8 down. (Alamar Blue is a resazurin reagent that responds to reducing activity.)
As for `CCOc1cc(C(O)C2C=CC3C(=O)NC(=O)C3N2Nc2ccccn2)ccc1O` (stereo unspecified), the z-score is -0.923 (inactive).

For the compound `Cc1cc(C)c(C(O)C2C=CC3C(=O)N(c4ccccc4)C(=O)C3N2Nc2ccccc2)c(C)c1` (stereo unspecified), the z-score is -0.825 (inactive).

As to `CCCC=C(CCC)[C@@H](NS(=O)(=O)c1ccccc1)c1ccc(C(F)(F)F)cc1`, the z-score was -0.795 (inactive). On to `COCCCNC(=O)[C@@]1(Cc2ccccc2)COC(c2ccc(OCCCO)cc2)=N1`, for which the z-score was 0.244 (inactive). As to `C[C@@]1([C@@H](NC(=O)c2cccs2)c2ccc(-c3ccccc3)cc2)C[C@H]1C1CCCCC1`, the z-score was 2.26 (inactive).

`COc1ccc(C#Cc2ccc3c(c2)[C@]2(C(=O)N3)[C@H](c3ccc(OCCO)cc3)N3[C@H](c4ccccc4)[C@H](c4ccccc4)OC(=O)[C@H]3[C@@H]2C(=O)N2CCN(c3ncccn3)CC2)cc1`: the z-score is 1.32 (inactive). The value for `CC(C)C[C@@H]1NC(=O)[C@@H]2C[C@H](C(=O)NCc3ccc(F)cc3)[C@H](c3ccc(O)cc3)N2C1=O` was 0.149 (inactive); that for `CCCN1C(=O)[C@@H]2Cc3c([nH]c4ccccc34)[C@@H](c3cccc(O)c3)N2C1=O` was 0.264 (inactive); that for `COC(=O)[C@@]1(Cc2ccc(OC)cc2)[C@H]2c3cc(C(=O)N4CCCC4)n(CCc4ccc(O)c(OC)c4)c3C[C@H]2CN1C(=O)c1ccccc1` was 1.05 (inactive).

Consider `C=CC[C@]1(C(=O)NCC(O)CO)N=C(c2ccc(OCCCO)cc2)O[C@H]1c1ccccc1N=[N+]=[N-]` (stereo partly specified), for which the z-score was 0.702 (inactive).

Regarding `COc1ccc([Si](C)(C)[C@@H]2[C@@H](CCO)O[C@]3(C(=O)N(Cc4ccc(N5C(=O)c6ccccc6Oc6ccccc65)cc4)c4ccccc43)[C@H]2C)cc1`, the z-score was -1.47 (inactive). On to `COC(=O)[C@@]1(Cc2ccccc2N=[N+]=[N-])N=C(c2ccc(OCCCO)cc2)O[C@H]1c1ccccc1`, for which the z-score was -2.88 (inactive).

With `C=C(COC)/C(=C/C[C@@H](OC(=O)c1ccncc1)c1cccc(OCCO)c1)c1cc(C(=O)OC)ccc1OC`, the z-score is -1.8 (inactive).

For `COCCCNC(=O)[C@]1(Cc2ccccc2)N=C(c2ccc(OCCCO)cc2)O[C@@H]1c1ccccc1N=[N+]=[N-]`, the z-score was -1.09 (inactive). In the case of `Cc1ccccc1C(O)C1C=CC2C(=O)N(C)C(=O)C2N1Nc1ccc([N+](=O)[O-])cc1[N+](=O)[O-]` (stereo unspecified), the z-score was -0.372 (inactive). In the case of `CCCCCCCCCCC(O)C1C=CC2C(=O)NC(=O)C2N1Nc1ccccn1` (stereo unspecified), the z-score was -1.5 (inactive). For the compound `Cc1ccc(S[C@]2(C(=O)O)CC(=O)N(C3CCCCC3)[C@@H]2c2ccc(CO)cc2)cc1`, the z-score is -0.345 (inactive).

`CC(C)c1ccc(NN2C(C(O)c3ccccn3)C=CC3C(=O)N(c4ccccc4)C(=O)C32)cc1` (stereo unspecified): the z-score is -0.943 (inactive). Regarding `COc1ccc(C(=O)Nc2ccc(CN3C(=O)[C@@]4(O[C@@H](CC(=O)N5Cc6ccccc6C[C@H]5CO)[C@H]([Si](C)(C)c5ccc(OC)cc5)[C@H]4C)c4ccccc43)cc2)cc1`, the z-score was 0.143 (inactive).

For `CCOC(=O)C[C@H]1[C@H](OC(=O)c2cc3ccccc3oc2=O)[C@@H](NC(=O)c2ccc3ccccc3n2)c2cc(OCCCO)ccc2N1C(=O)c1ccc2ccccc2n1`, the z-score was -0.82 (inactive). Regarding `COC(=O)[C@]1(Cc2ccccc2CN=[N+]=[N-])N=C(c2ccc(OCCCO)cc2)O[C@@H]1c1ccccc1`, the z-score was -2.91 (inactive). As to `COC(=O)[C@@]1(Cc2ccccc2)[C@H]2c3cc(C(=O)N4CCCC4)n(Cc4ccccc4)c3C[C@H]2CN1C(=O)c1ccccc1`, the z-score was -3.12 (inactive).

In the case of `O=C1c2ccccc2C(=O)C2CC([C@H]3Oc4ccccc4S(=O)(=O)N4CCC[C@@H]34)=CCC12` (stereo partly specified), the z-score was 0.178 (inactive). The value for `CCOC(=O)C1=CC[C@@H](c2cccc(Br)c2)N(S(=O)(=O)c2ccc(C)cc2)[C@H]1c1ccc([N+](=O)[O-])cc1` was 0.851 (inactive).

Turning to `C#CCOC(=O)N[C@H](C=CCCCC)c1ccccc1`, the z-score is -0.28 (inactive). `COCCOC(=O)N1C(=O)[C@@]2(c3ccccc31)[C@H](c1ccccc1OCCO)N1[C@H](c3ccccc3)[C@H](c3ccccc3)OC(=O)[C@H]1[C@@H]2C(=O)N1CCc2cc(OC)c(OC)cc2C1`: the z-score was -0.395 (inactive). With `CN1C(=O)C2C=CC(C(O)c3cccc4ccccc34)N(NC(=O)OC(C)(C)C)C2C1=O` (stereo unspecified), the z-score is -0.195 (inactive).

With `CN(C)C(=O)[C@@]1(Cc2ccccc2N=[N+]=[N-])N=C(c2ccc(OCCCO)cc2)O[C@H]1c1ccccc1N=[N+]=[N-]`, the z-score is -0.406 (inactive).

As to `[N-]=[N+]=Nc1ccccc1[C@@H]1OC(c2ccc(OCCCO)cc2)=N[C@]1(CCS(=O)(=O)c1ccccc1)C(=O)NCc1ccccc1`, the z-score is -0.725 (inactive).

With `CC(C)C(CO)N1C(=O)[C@@H]2[C@H]3C(=O)OCC=C[C@H]3OC23C=CCN(CCN2CCOCC2)C(=O)[C@@H]13` (stereo partly specified), the z-score was -0.324 (inactive).

Take `CN(C)C(=O)[C@@]1(CCC(=O)OC(C)(C)C)N=C(c2ccc(OCCCO)cc2)O[C@H]1c1ccccc1N=[N+]=[N-]`: the z-score is 0.966 (inactive).

In the case of `C=CCNC(=O)[C@H]1[C@@H]2C(=O)O[C@@H](c3ccccc3)[C@@H](c3ccccc3)N2[C@@H](c2ccc(O)cc2)[C@]12C(=O)N(C(=O)OCCOC)c1ccc(C#CC3(O)CCCCCC3)cc12`, the z-score is -0.316 (inactive). For the compound `CCOC(=O)C1=CC[C@@H](c2ccc(N(CC)CC)cc2)N(S(=O)(=O)c2ccc(C)cc2)[C@H]1c1ccc([N+](=O)[O-])cc1`, the z-score was 0.325 (inactive). The same measure for `CCCNC(=O)[C@@]1(Sc2ccc(C)cc2)CC(=O)N(Cc2ccccc2)[C@@H]1c1ccc(CO)cc1I`: 0.198 (inactive).

`C[N+](C)(C)CCCCCCNC(=O)[C@H]1C[C@H]2C(=O)N3CCC[C@H]3C(=O)N2[C@H]1c1cccc(OCCO)c1`: the z-score is 0.558 (inactive). `O=C(O)[C@]1(CCS(=O)(=O)c2ccccc2)N=C(c2ccc(OCCCO)cc2)O[C@@H]1c1ccccc1`: the z-score is 0.704 (inactive).

These data come from PubChem BioAssay.
